This is one part of a sample in which hits are shown more often than they occur.
Menin MLL FP TR = menin-MLL binding inhibition, Texas Red mutant peptide; hit rate 0.23% among 270,000; O00255; Menin + Texas Red MLL mutant peptide, fluorescence polarization; Potency, µM (series often up to 61.6 µM), for inactives: at the top dose FP activity change, negative = inhibition, most hits filed as inhibitors; active = well fitted inhibition curve with a large enough effect in the polarisation, with a control signal flat, not every such curve was filed as active; inconclusive = small, poorly fitted or top-dose-only effect, or effect the other way, or a change in a side signal; inactive = no such curve, though single readings can be large or run the other way; the % refers to the polarisation; note: potency is the fitted concentration of half-maximal effect; % of control where 0% means no effect
Target sequence (O00255 whole entry, looked up): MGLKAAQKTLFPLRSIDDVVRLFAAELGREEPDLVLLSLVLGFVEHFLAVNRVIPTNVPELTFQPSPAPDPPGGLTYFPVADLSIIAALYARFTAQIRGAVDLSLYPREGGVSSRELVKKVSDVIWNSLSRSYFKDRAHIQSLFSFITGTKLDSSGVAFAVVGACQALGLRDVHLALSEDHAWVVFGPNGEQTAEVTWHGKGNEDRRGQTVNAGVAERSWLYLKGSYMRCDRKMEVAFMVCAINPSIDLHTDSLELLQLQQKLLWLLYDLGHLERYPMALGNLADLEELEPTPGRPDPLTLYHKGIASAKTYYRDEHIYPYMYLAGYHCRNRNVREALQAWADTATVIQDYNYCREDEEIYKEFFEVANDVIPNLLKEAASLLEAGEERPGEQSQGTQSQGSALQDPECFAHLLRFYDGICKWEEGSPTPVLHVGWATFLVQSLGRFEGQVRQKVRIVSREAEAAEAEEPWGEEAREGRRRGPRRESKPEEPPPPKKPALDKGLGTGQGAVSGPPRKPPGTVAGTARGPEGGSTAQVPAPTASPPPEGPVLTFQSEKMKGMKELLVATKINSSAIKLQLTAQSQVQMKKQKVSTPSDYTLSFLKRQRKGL
ClpP mod = qHTS Assay for Activators of ClpP. AID 651965, 2013. purified B. subtilis ClpP, FRET peptide cleavage, 20 min. ATP-dependent Clp protease proteolytic subunit (Bacillus subtilis (strain 168)), P80244. Potency, µM (doses to about 57.5 µM), inactives show at the top dose activity change, negative = active. hit rate 1.9% among 340,000; active = well fitted falling curve with a large enough effect; inconclusive = small, poorly fitted or top-dose-only effect; inactive = no such curve, though single readings can be large or run the other way; note: potency is the fitted concentration of half-maximal effect; the source files actives as falling curves though it sought activators and does not explain the sign; nearly all actives have a fitted effect of over 65% in size
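Buffer: 100 mM Tris/HCl pH8, 100 mM KCl, 0.05% low protease BSA, 2.5% glycerol, 0.01% Tween-20. ClpP 10 microg/mL final; 20 min RT; delta FRET normalized to ADEP and DMSO controls.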
p53 reactivation = mutant p53 re-activation in reporter cells; H1299 p53-A138V BP100-luciferase reporter, luminescence, 24 h; hit rate 0.063% among 320,000; Potency, µM (top dose mostly 92.2 µM), without a hit: at the top dose activity change, positive = activation, actives largely listed as activators; AID 504706; active = well fitted activation curve with a large enough effect; inconclusive = small, poorly fitted or top-dose-only effect; inactive = no such curve, though single readings can be large or run the other way; note: potency is the fitted concentration of half-maximal effect; % of control where 0% means no effect; nearly all actives have a fitted effect of over 45% in size
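p53-null H1299 cells stably carrying temperature-sensitive p53-A138V and a BP100-luciferase reporter were pinned with compounds (4-point, 1:5 series) and held 24 hrs at 37 deg C. Luminescence was read 10 min after detection reagent.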
Menin MLL FP FL = displaces fluorescein MLL peptide from human menin. 290,000 tested, under 10 active. Fluorescence polarization, fluorescein-MLL peptide displacement from menin. FP activity change, % at 61.4 µM; active = well fitted curve in the direction sought with a large enough effect in the polarisation, not every such curve was filed as active; inconclusive = small, poorly fitted or top-dose-only effect, or effect the other way, or a change in a side signal; inactive = no such curve, though single readings can be large or run the other way; the % refers to the polarisation; note: % of control where 0% means no effect
CXXC DNA block = inhibitors of human MLL CXXC domain-DNA interaction; Q03164; MLL-CXXC / FITC-HOXA9 DNA fluorescence polarization; Potency, µM (top dose mostly 115 µM), without a hit: top-dose activity change, negative = inhibition, actives largely listed as inhibitors; hit rate 0.037% among 290,000; AID 2662; active = well fitted inhibition curve with a large enough effect in the polarisation, with a control signal flat, not every such curve was filed as active; inconclusive = small, poorly fitted or top-dose-only effect, or effect the other way, or a change in a side signal; inactive = no such curve, though single readings can be large or run the other way; the % refers to the polarisation; note: potency is the fitted concentration of half-maximal effect
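Steps: dispense CXXC domain solution (7 uM) → pin compounds or unlabeled HOX-A9 DNA control → 5 min ambient → add FLSN-HOX-A9 solution (50 nM) → spin → 30 min ambient → fluorescence polarization. Tris pH 7.5/NaCl/DTT/BSA buffer.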
* hit, by the source's call; ? = inconclusive; . = no result shown; ! = repeats disagree; [ ] = another dose, or the depositor's remark.

SMILES	Menin MLL FP TR	ClpP mod	p53 reactivation	Menin MLL FP FL	CXXC DNA block
C=C[C@H](CC(C)C)N(Cc1ccccc1)S(=O)(=O)N(Cc1ccccc1)[C@H](C=C)CC(C)C	.	-1%	.	.	.
Nc1nc(COc2ccccc2C=O)nc(Nc2ccccc2)n1	.	25µM*	14%	3	-3%
c1ccc(-c2sc3ccccc3c2-c2ccc(OCCN3CCCC3)cc2)cc1	.	?	-6%	.	.
C[C@H]1C(=O)N(S(=O)(=O)c2ccccc2[N+](=O)[O-])[C@H]1c1ccc(-c2ccccc2)cc1	?	.	.	-6	.
CCN1C(=O)c2cccc3c(S(=O)(=O)N(C(=O)c4cccnc4)c4ccc(OC)cc4)ccc1c23	11%	35µM*	-4%	-1	109%
O=c1ccc2ccccc2[nH]1	4%	.	.	3	.
Cc1ccc(-n2nc(CO)c(C(=O)NCCCCc3ccccc3)n2)cc1C	.	25µM*	.	.	.
Cc1ccc(C=C2C(=O)c3ccccc3C2=O)s1	-3%	0%	?	1	?
Cc1cc(NC(=O)c2ccccc2)ccc1NC(=O)c1ccccc1Cl	10%	134%	.	1	16%
CSc1nnc(-c2cc(-c3ccc(C)cc3)nc3ccccc23)o1	7%	35µM*	1%	1	21%
Cc1nnc(SCc2cccc(Oc3ccccc3)c2)n1N	10%	3.2µM*	-4%	2	14%
Cc1n[nH]c(=S)c2nn(-c3ccccc3F)c(C)c12	.	-1%	3%	?	14%
c1cc2ccc3ccc(-n4cnnn4)c4ccc(c1)c2c34	-1%	28µM*	-2%	9	36%
CCC(=O)Nc1ccc(-c2nnc(SCc3ccccc3)n2C)cc1	.	-3%	.	.	.
CCN(C(=O)COC(=O)C1=COCCO1)c1c(N)n(Cc2ccccc2)c(=O)[nH]c1=O	.	14µM*	8%	.	.
COC(=O)c1nn(-c2ccccc2)nc1-c1nn(-c2ccccc2)nc1C(=O)OC	2%	?	0%	-1	8%
O=C(c1ccc(Cl)c(S(=O)(=O)N2CCOCC2)c1)N1CCOCC1	22%	32µM*	2%	-1	-1%
O=C(Nc1ccc(C(=O)Nc2ccc(C(=O)Nc3ccc(S(=O)(=O)O)c4cc(S(=O)(=O)O)cc(S(=O)(=O)O)c34)cc2)cc1)Nc1ccc(C(=O)Nc2ccc(C(=O)Nc3ccc(S(=O)(=O)O)c4cc(S(=O)(=O)O)cc(S(=O)(=O)O)c34)cc2)cc1	90%	.	.	4	.
CC(=O)Nc1cccc(-c2nc3ccccc3o2)c1	-12%	4%	-4%	-4	7%
COc1ccc(Oc2c(C)oc3c(CN4CCOCC4)c(O)ccc3c2=O)cc1	-28%	32µM*	-2%	3	-6%
COC(=O)c1[nH]c2ccc(Cl)cc2c1NC(=O)CCN1CCN(C2CCCCC2)CC1	-14%	-25%	-16%	0	-1%
CCOC(=O)c1[nH]c2ccc(OC)cc2c1NC(=O)CCN1CCSCC1	-4%	13µM*	11%	6	1%
O=C(Nc1ccccc1-c1nnc(SCc2ccccc2)o1)c1ccccc1	.	28µM*	-4%	5	4%
COc1ccc(-c2cc(-c3ccccc3)nc(N3CCCC3)n2)cc1OC	-23%	25µM*	-1%	0	15%
c1coc(CNc2nc(N3CCCCC3)nc3ccccc23)c1	-16%	22µM*	5%	4	30%
SMILES	Menin MLL FP TR	ClpP mod	p53 reactivation	Menin MLL FP FL	CXXC DNA block
CSc1ccc2[nH]c(=O)cc(C)c2c1	5%	35µM*	-3%	-1	-3%
Cc1nn(Cc2ccccc2)c(C)c1NC(=O)CCCn1nc(C)c([N+](=O)[O-])c1C	11%	28µM*	-8%	9	-4%
C=C1c2cc(OC)ccc2NC(=O)N1CC	26%	3.2µM*	0%	2	-24%
COC(=O)CSc1nc(N)c(C#N)c(-c2ccco2)c1C#N	-1%	0%	-9%	12	2%
COc1ccc(C2c3c(n(C)c4ccccc34)C(=O)N2CC(=O)Nc2c(C)cc(C)cc2C)cc1 (stereo not given)	.	-3%	.	.	.
CCn1c(CNC(=O)c2ccccc2F)nnc1SCC(=O)Nc1nncs1	-3%	.	-2%	-1	6%
COC(=O)c1cc(NC(=O)c2c(Cl)nc3sccn23)cc(C(=O)OC)c1	4%	-3%	0%	-2	5%
O=C(CSc1ncc2c(n1)-c1ccccc1N(Cc1ccc(F)cc1)S2(=O)=O)c1ccc(Cl)cc1	.	-4%	.	.	.

Compound activity from PubChem BioAssay.
